From PubChem BioAssay
SUMO Mot1 rescue: blocks SUMOylation pathway, rescuing yeast Mot1-301 growth. S. cerevisiae Mot1-301 growth rescue, ATP luminescence, 38.5C; percent above DMSO median, 100 means doubled. growth rescue, % at 18.8 µM. 320,000 tested, 1% active;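 active means every valid replicate shows activation above 250% relative to neutral control wells; inactive means the rest, any valid replicate at or below 250%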;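 further: OY570 slx delta 5 strain wells were the positive control but not used for scaling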
V-ATPase pH: yeast V-ATPase proton transport regulation by pHLuorin; response, % at 10 µM; 350,000 tested, 0.37% active; AID 504577; S. cerevisiae, pHLuorin cytosolic pH fluorescence; in the data active means response mostly above about 7.3%, no sharp cut-off; inactive means mostly below about 5.4%; further: actives read high
ATG4B inh: ATG4B (human) cysteine protease inhibition; inhibition, % at 8.33 µM; 340,000 tested, 0.51% active; Q9Y4P1; ATG4B cleavage of LC3-PLA2, NBD-HPC fluorescence, 1 h; in the data active means inhibition above about 40%
Target sequence (Q9Y4P1 whole entry, looked up): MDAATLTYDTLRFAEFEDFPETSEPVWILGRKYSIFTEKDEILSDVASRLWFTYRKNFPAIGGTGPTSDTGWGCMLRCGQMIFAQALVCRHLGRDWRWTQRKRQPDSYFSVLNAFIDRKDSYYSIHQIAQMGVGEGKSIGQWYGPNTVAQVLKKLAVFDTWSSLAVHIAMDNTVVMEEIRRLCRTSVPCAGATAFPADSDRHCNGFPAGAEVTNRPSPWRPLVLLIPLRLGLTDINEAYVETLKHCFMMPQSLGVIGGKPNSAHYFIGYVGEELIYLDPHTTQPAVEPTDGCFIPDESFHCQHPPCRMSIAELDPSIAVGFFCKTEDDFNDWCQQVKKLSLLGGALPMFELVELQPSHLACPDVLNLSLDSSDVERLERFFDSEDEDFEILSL
AI-2 QS modul: modulators of Vibrio harveyi AI-2 quorum sensing system | Vibrio harveyi JMH597 AI-2 luminescence/OD600 ratio, 9 h; stronger effect = lower value; strain lacks LuxN and CqsS sensors; 0 = neutral-control median | activity change, % at 7.5 µM | 300,000 tested, 0.4% active | AID 2094; in the data active means activity change below about -75%, passing the limit was not always enough;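 further: luminescence divided by OD600 gain over 9 h not by final OD600 alone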
Efflux pump inh: blocks antifungal efflux pumps in multiplex yeast assay; S. cerevisiae Candida pump triplex, Nile Red efflux; inhibition, % at 10 µM; 330,000 tested, 0.44% active; AID 485275;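 active means plate passing quality check with inhibition over a set limit, or well fluorescence over plate mean plus 4 SD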;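 further: Nile Red retained in pooled yeast measured as flow cytometry median fluorescence; 0% = buffer negative control and 100% = Enniatin B positive control; higher means more Nile Red kept so more efflux inhibition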
Numbers without * were called inactive; / = not tested or not shown; + = active, no number; ! = not active in a repeat. Hits are enriched below; roughly 2.5% of the tested compounds scored in any of these assays.

SMILES | SUMO Mot1 rescue | V-ATPase pH | ATG4B inh | AI-2 QS modul | Efflux pump inh
C/C(CC(=O)Nc1cccnc1)=N/NC(=O)COc1ccc(Cl)cc1Br | -23.8 | 2.0 | -4.7 | 15.5 | 0.0
CC(N)C12CC3CC(CC(C3)C1)C2 (stereo not given) | 328.7*! | 2.5 | -6.5 | 6.6 | 0.2
C#CC1(NC(=O)NC(C)C)CCCCC1 | -4.5 | -1.6 | 7.4 | -0.9 | 0.0
CN1CCN(c2nc(-c3cccs3)cs2)CC1 | -2.1 | -0.9 | -8.3 | 30.2 | 0.0
Nc1nc2n[nH]nc2c(=O)[nH]1 | 14.5 | 0.8 | 4.4 | -95.0* | -0.2
Nc1c2c(nc3ccc(Br)cc13)N(C1CCCCC1)CC2 | -20.9 | / | / | 26.0 | 2.4*
COc1ccc(SC[C@H](CC(C)C)N2CCN(CCc3ccccc3)CCC2=O)cc1 | 0.0 | 3.6 | 2.4 | 9.8 | 0.1
Cc1cccc(-c2noc(Cc3ccccc3)n2)c1 | -7.5 | -3.6 | 10.7 | -69.0 | 0.0
CCOc1ccc(NC(=O)CN2CCN(CC(=O)Nc3ccc(Cl)c(C(F)(F)F)c3)CC2)cc1 | -8.7 | 1.7 | 1.0 | -5.4 | 0.0
COc1ccc(C2=NN(c3ccccc3)C(c3cn(CCC(=O)O)nc3-c3ccccc3)C2)cc1 (stereo not given) | 3.1 | -0.3 | 7.1 | 8.1 | 0.1
Cc1ccc(-c2nnn(CC(=O)Nc3ccc4nn(-c5ccccc5)nc4c3)n2)o1 | 68.9 | 16.2* | -10.9 | 28.4 | 0.1
CCC(C)(C)NC(=O)C(c1cccnc1)N(C(=O)c1csnn1)c1ccccc1 (stereo not given) | 9.6 | 6.0 | -3.4 | 0.0 | 0.1
CN(Cc1ccco1)S(=O)(=O)c1ccc(CN2C(=O)c3cccnc3C2=O)s1 | 12.6 | 13.3* | -4.6 | 25.9 | 0.2
O=C(COc1nncc2ccccc12)Nc1c(F)c(F)c(F)c(F)c1F | 8.6 | 5.3 | -8.8 | -5.7 | 0.0
CC(C)NC(=O)N(C)C[C@@H]1OCc2cnnn2CCCC(=O)N([C@H](C)CO)C[C@@H]1C | / | -3.7 | / | / | /
C[N+]1(C)CCC(OC(=O)C(O)(c2ccccc2)C2CCCC2)C1 (stereo not given) | 373.1* | -4.5 | -5.3 | 28.0 | 0.0
CSc1cccc(CN2CCC(CO)(Cc3ccccc3)CC2)c1 | 459.4* | 0.6 | 5.5 | -9.3 | 0.1
CCCNC(=O)c1ccc(C2SCC(=O)N2CCc2ccccc2)cc1 (stereo not given) | 1.7 | -0.7 | -4.2 | 36.1 | -0.2
O=C(NCCN1CCN(Cc2ccccc2Cl)CC1)Nc1ccccc1 | -20.7 | 0.4 | 1.7 | 11.3 | 0.3
CC(=O)C1=C(C)Nc2ncnn2C1c1cccc(O)c1 (stereo not given) | 335.9* | 1.8 | -4.0 | 10.6 | 0.1
CC1CCN(S(=O)(=O)c2ccc(C(C)C)cc2)CC1 | 49.4 | 0.1 | 1.7 | -88.4* | 0.2
Cc1ccsc1C(=O)Nc1nnc(-c2ccco2)o1 | 16.6 | -3.1 | -8.2 | -127.2* | 0.0
CC(C)c1ccc(/C=C(\NC(=O)c2ccccc2)C(=O)NCCN2CCOCC2)cc1 | -6.2 | -2.1 | / | 26.5 | 0.0
CCCCn1c(N)c(N(CC(C)C)C(=O)Cc2ccc3c(c2)OCCO3)c(=O)[nH]c1=O | -4.6 | 3.0 | -14.0 | 4.0 | 0.0
Cc1ccc(S(=O)(=O)Nc2ccc(N3CCOCC3)nc2)cc1 | 392.8 | 1.2 | -12.6 | 20.4 | 0.0
SMILES | SUMO Mot1 rescue | V-ATPase pH | ATG4B inh | AI-2 QS modul | Efflux pump inh
CCCCc1nnc(NC(=O)CN2C(=O)c3ccccc3C2=O)s1 | 8.3 | 0.5 | -1.6 | -85.7* | 0.1
Cc1ccc(S(=O)(=O)N2CCCOC2CNC(=O)C(=O)NCCN2CCOCC2)cc1 (stereo not given) | 0.5 | -5.8 | -0.7 | 19.7 | 0.1
COc1cccc(CN(C(=O)c2ccccc2)C2CCS(=O)(=O)C2)c1 (stereo not given) | -5.8 | 28.7* | 1.5 | 14.4 | 0.0
CCOC(=O)Nc1c(O)ccc2oc(C)c(-c3ccccc3)c12 | 93.9 | 2.7 | 11.5 | 1.4 | 0.0
CCC(=O)c1ccc(OCC(=O)OCC(=O)Nc2sccc2C(N)=O)cc1 | -2.5 | 2.2 | -5.8 | 30.2 | 0.0
CCOc1ccc(NC(=O)[C@@H](NC(=O)c2ccco2)C(C)C)cc1 | 6.8 | -1.2 | -3.3 | 17.8 | -0.2
CC(C)(C)Cc1nnc(NC(=O)CN2C(=O)c3ccccc3C2=O)s1 | -17.6 | -3.6 | -9.3 | 12.6 | -0.1
N#CCc1ccc(Oc2ncccn2)cc1 | 356.5* | -0.4 | 0.2 | 28.4 | 0.1
CC(C)C(NC(=O)C1CCCCC1)C(=O)NCc1ccccn1 (stereo not given) | 16.3 | 0.6 | -6.1 | 1.2 | 0.0
COc1ccc(-c2cc(C(=O)N3CC4(C)CC3CC(C)(C)C4)no2)cc1 (stereo not given) | -1.0 | 2.8 | 8.3 | 16.0 | 0.6
CC12C=CC3(CN(Cc4ccccc4)C(=O)C3C1C(=O)NCc1ccco1)O2 (stereo not given) | 83.9 | 16.9* | 4.8 | 19.4 | 0.3
COc1ccc(CCC(C)NC2C3CC4CC(C3)CC2C4)cc1 (stereo not given) | / | 15.8* | -3.2 | 43.4 | /
O=C(CCc1nnc(CCCCc2ccccc2)o1)N1CCC(N2CCCC2)CC1 | 0.4 | 1.4 | 16.4 | 12.9 | 0.3
Cc1nc(-c2coc3c(CN(C)C)c(O)ccc3c2=O)cs1 | -13.0 | -4.0 | 9.2 | 18.7 | 0.1
O=C(Nc1nc(-c2cccc3ccccc23)cs1)c1ccc2c(c1)S(=O)(=O)c1ccccc1C2=O | 133.2 | 20.7* | 2.2 | 14.5 | 0.1
COc1ccc(Cl)cc1NC(=O)COC(=O)CCNS(=O)(=O)c1cccs1 | / | -0.8 | -3.5 | / | /
Cn1cnnc1SCc1cccc(Br)c1 | 263.9* | 7.9 | 2.2 | 6.6 | 0.1
C#C[C@]1(O)CC[C@H]2[C@@H]3CCC4=CC(=O)CC[C@@H]4[C@H]3CC[C@@]21C | -13.0 | 24.7* | -1.4 | 28.9 | 0.0
O=C(Cc1ccccc1)c1nnc(-c2ccccc2)o1 | -11.1 | 2.5 | -1.4 | -48.0 | 0.0
CCOC(=O)c1c(C)[nH]c(C)c1C(=O)CSc1nc2ccccc2[nH]1 | 452.6* | -3.0 | 0.2 | -7.8 | -0.1
Cc1ccccc1OCc1nc2ccccc2c(=O)n1NC(=O)c1ccco1 | 9.6 | -1.7 | -1.3 | 16.4 | 0.0
CC(=N\Nc1ccc(Cl)cc1)/C(=N/O)C(=O)Nc1ccccc1 | 256.2* | -1.7 | 0.0 | -8.8 | -0.1
O=C(O)CC/C(=N\Nc1ccc([N+](=O)[O-])cc1)c1ccccc1 | 367.3* | 1.3 | -4.9 | -26.3 | -0.2
O=C(O)c1ccccc1C(=O)NNc1ccc(F)cc1 | 266.5* | -3.5 | -4.2 | 53.0 | 0.0
CCOC(=O)COc1ccccc1/C=C\[N+](=O)[O-] | 242.4 | 4.2 | 3.4 | -89.8* | 0.4
SMILES | SUMO Mot1 rescue | V-ATPase pH | ATG4B inh | AI-2 QS modul | Efflux pump inh
O=C(Nc1ccc(S(=O)(=O)Nc2ccccc2)cc1)C1COc2ccccc2O1 (stereo not given) | 4.6 | -0.1 | -32.4 | 9.6 | -0.2
O=C(Nc1ccccc1Cl)N1CCN(c2ccc3nnc(-c4ccc(F)cc4)n3n2)CC1 | -0.1 | -0.1 | 4.6 | -3.7 | 0.0
COc1cc(/C=C2\C(=N)N3N=C(S(C)(=O)=O)SC3=NC2=O)cc(OC)c1OCCOc1ccccc1C | 6.0 | 5.6 | 77.2* | 13.1 | -0.1
O=[N+]([O-])c1c(NCCCO)cc(N2CCCCCC2)c2nonc12 | -2.1 | 5.5 | -1.4 | 14.2 | 0.0
COc1ccccc1C(=O)OCC(=O)Nc1cc(S(=O)(=O)N2CCOCC2)ccc1N1CCCC1 | 407.2* | 4.0 | -5.4 | 3.7 | 0.1
COc1ccc(-c2nnc(NC(=O)c3ccc4c(c3)OCCO4)o2)cc1 | 9.8 | 3.7 | -12.2 | 5.5 | -0.1
